# The list is not random: actives were taken first. Their share in the collection is about 2.1%.
# HIF-2a inh: blocks HIF-2a reporter activity. 786-0 RCC cells HIF-2a reporter, luciferase luminescence, overnight. inhibition, % at 18.8 µM. actives 0.72% (n = 360,000). AID 624352;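 active = inhibition of the luminescence signal of 40% or more relative to plate controls, in a single-dose primary screen at 18.75 µM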
# EWS-Fli inh: inhibitors of EWS/Fli oncoprotein transcriptional activity | actives 0.67% (n = 350,000) | inhibition, % at 12.6 µM | A673 NR0B1-luciferase reporter, viability-normalised;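 active = mean inhibition of at least 50% after viability correction, with every replicate also passing that limit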;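 note: firefly luciferase signal divided by Alamar Blue viability fluorescence both relative to DMSO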
# CF NFkB block: inhibitors of cystic fibrosis induced NF-kB. actives 0.86% (n = 360,000). KKLEB NF-kB-GFP reporter, PAF-induced, GFP fluorescence overnight. inhibition, % at 5 µM;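 active = at least 50% inhibition at 5 µM, scaled per plate between neutral and stimulator controls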;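 note: PAF is a Pseudomonas aeruginosa culture filtrate used as stimulus; plate controls were PAF-stimulated DMSO wells for no effect and unstimulated DMSO wells for full effect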
# KKLEB cytotox: counter-screen for CF NF-kB inhibitors: cytotoxicity | KKLEB CF airway cells viability, ATPlite luminescence, overnight; stronger effect = lower value; cells stimulated with P. aeruginosa culture filtrate | AID 602141 | activity change (cytotoxicity), % at 5 µM | actives 0.36% (n = 360,000);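 active = corrected activity change at or below -50% at 5 µM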
# PAX8 inh HTS: inhibitors of PAX8 transcriptional activity in RMG-I cells. inhibition, % at 12.6 µM. RMG-I TPO-luciferase reporter, SteadyGlo, 24 h. AID 652154. actives 1.2% (n = 360,000);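 active = mean replicate inhibition at least 60% with every replicate also reaching 60%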;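 note: luciferase light reporting Pax8 driven TPO promoter activity; plate controls were median of neutral control wells for no effect and mitoxantrone controls for full effect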
# * = called active by the depositor; . = no result given.
SMILES,HIF-2a inh,EWS-Fli inh,CF NFkB block,KKLEB cytotox,PAX8 inh HTS
O=C(C[C@@H]1CC[C@@H]2[C@H](COC[C@H](O)CN2C(=O)Nc2ccc(C(F)(F)F)cc2)O1)NCCc1ccncc1,.,-12,.,.,-8
COc1ccc([Si](C)(C)[C@@H]2[C@@H](CCn3cc(CCO)nn3)O[C@]3(C(=O)N(Cc4cccc(N5CCOC5=O)c4)c4ccccc43)[C@H]2C)cc1,.,5,.,.,100*
CCOc1ccc(C(=O)Nc2cc(-c3nc4ccccc4[nH]3)ccc2Cl)cc1[N+](=O)[O-],27,-17,39,-53*,22
CCC(=O)N1CC2(C1)[C@H](c1ccccc1)[C@H](CO)N2CCC(F)(F)F,.,-3,.,.,8
CCOc1ccc2nc(NC(=O)CSCC(=O)Nc3cc(C)on3)sc2c1,-146,60*,0,-2,-35
C[C@H]1CCCCO[C@@H](CN(C)Cc2ccc(C(F)(F)F)cc2)[C@@H](C)CN([C@@H](C)CO)C(=O)c2cc(NC(=O)c3ccccc3)ccc2O1,.,14,.,.,87*
Nc1ccc(C(=O)NN2C(=O)[C@H](Cl)C2c2ccc(Cl)cc2)cc1 (stereo partly specified),11,27,91*,-79*,-5
Cn1cc(C2=C(c3ccc(Cl)cc3Cl)C(=O)NC2=O)c2ccccc21,-55,-79,-135,11,92*
C[C@@H]1CN([C@@H](C)CO)S(=O)(=O)c2ccc(C#CC3CCCC3)cc2O[C@@H]1CN(C)C(=O)c1cccc(F)c1,.,20,.,.,.
Cc1cc(C(=O)CSc2nnc3ccccn23)c(C)n1-c1ccccc1,84*,.,-18,3,81*
CN(C(=O)COC(=O)C1CCN(S(=O)(=O)c2c(Cl)cccc2Cl)CC1)C1CCS(=O)(=O)C1 (stereo unspecified),7,-2,-5,6,113*
O=C(NCC[C@@H]1CC[C@@H](NS(=O)(=O)c2ccc(Cl)cc2)[C@H](CO)O1)Nc1ccc(F)cc1,.,-8,.,.,-4
O=C(c1ccc(F)cc1)N1C[C@H]2[C@@H](c3ccccc31)[C@H](CO)N2C(=O)c1ccc(F)cc1,.,5,.,.,-14
C[C@H](CO)N1C[C@H](C)[C@H](CN(C)C(=O)C2CCCCC2)OCCCC[C@H](C)Oc2ccc(NC(=O)Nc3ccc(F)cc3)cc2C1=O,.,5,.,.,74*
O=c1[nH]c(NCc2ccccc2)nc2c1CCC2,18,.,10,3,-8
CC(C)(C)C1CCc2c(sc3nc(SCC(=O)O)nc(N)c23)C1 (stereo unspecified),55*,26,-5,7,-55
Cn1c(/C(C#N)=C/c2ccc(-c3ccc(S(N)(=O)=O)cc3)o2)nc2ccccc21,-10,.,-148,-6,76*
CC(C)CC1C(=O)N(Cc2cn(CC3CCCCC3)nn2)CCS(=O)(=O)N1Cc1ccc(-c2ccc(Cl)c(Cl)c2)cc1 (stereo unspecified),14,-5,33,8,-3
CCOc1ccc(C)cc1S(=O)(=O)n1cnc2ccccc21,22,59*,10,-28,-2
COc1ccc(Nc2nc(OC)nc(OC)n2)cc1,-38,-14,5,-5,-27
CN(C)S(=O)(=O)c1ccc(Nc2nc(C3CC3)nc3c2nnn3Cc2ccccc2Cl)cc1,28,.,27,-10,67*
O=C1/C(=C/c2ccccc2)CCCc2ccccc21,-64,.,-7,-1,-11
O=C(NC1Cc2ccccc2C1)[C@@H]1[C@@H](CO)[C@@H]2Cn3c(ccc(C4=CCCC4)c3=O)[C@H]1N2,.,-4,.,.,.
O=C(O)C[C@@H]1C[C@H]2c3cc(NC(=O)c4ccc5c(c4)OCO5)ccc3O[C@H]2[C@@H](CO)O1,.,-2,.,.,-5
C=CCN=C1NN=C(c2cc(C)n(CC=C)c2C)CS1,58*,80*,4,1,15
SMILES,HIF-2a inh,EWS-Fli inh,CF NFkB block,KKLEB cytotox,PAX8 inh HTS
C[C@H](CO)N1C[C@H](C)[C@@H](CN(C)Cc2ccc(Cl)c(Cl)c2)OCCCC[C@H](C)Oc2ccc(NS(=O)(=O)c3cccs3)cc2C1=O,.,10,.,.,71*
COCCNC(=O)C[C@@H]1C[C@H]2c3cc(NC(=O)NC4CCCC4)ccc3O[C@H]2[C@H](CO)O1,.,3,.,.,.
C=CCC[C@H](Cc1ccc(F)cc1)C(=O)OC[C@H](Cc1c[nH]c2ccccc12)NC(=O)[C@H](CC=C)CC(=O)N(CCO)Cc1ccccc1,-2,23,30,-13,97*
CC(=O)O[C@H]1C(=O)[C@@]2(C)[C@H]([C@H](OC(=O)c3ccccc3)[C@]3(O)C[C@H](OC(=O)[C@H](O)C(NC(=O)c4ccccc4)c4ccccc4)C(C)=C1C3(C)C)[C@]1(OC(C)=O)CO[C@@H]1C[C@@H]2O (stereo partly specified),10,66*,4,-4,36
CC(C)CC#Cc1ccc2c(c1)O[C@@H](CN(C)S(=O)(=O)c1ccc(F)cc1)[C@H](C)CN([C@@H](C)CO)S2(=O)=O,.,27,.,.,81*
CNC[C@@H]1Oc2c(NC(=O)c3ccncc3)cccc2C(=O)N([C@H](C)CO)C[C@@H]1C,.,0,.,.,1
Cc1ccc2[nH]c3nc(N/N=C/c4cccc(O)c4)nnc3c2c1,10,-17,4,16,2
CO[C@@H]1CN(C)C(=O)c2cc(NC(=O)Nc3ccc(F)cc3)ccc2OC[C@@H](C)N(C(=O)c2cnccn2)C[C@H]1C,.,9,.,.,.
COc1cc(/C=N/NC(=O)c2ccc(-c3ccccc3)cc2)cc(OC)c1OC,-1,.,-31,-7,80*
COc1ccc(C(=O)N/N=C/c2cc(Br)ccc2O)cc1OC,-7,29,10,2,82*
COc1ccc(/C=N/NC(=O)Nc2cccc3nsnc23)cc1OC,-3,29,40,-10,86*
COC(=O)C[C@H]1CC[C@H]2[C@H](COc3ccc(NC(=O)c4ccccc4)cc3C(=O)N2C)O1,.,-16,.,.,-7
C/C=C/c1cnc2c(c1)C(=O)N([C@H](C)CO)C[C@@H](C)[C@@H](CN(C)C(=O)c1cccc(F)c1)O2,.,-8,.,.,-7
CNC[C@H]1OCCCC[C@@H](C)Oc2ccc(NC(=O)Nc3ccc4c(c3)OCO4)cc2C(=O)N([C@@H](C)CO)C[C@@H]1C,.,3,.,.,11

# Source: PubChem (several laboratories)
